This passage reports outcome and AC50 results from PubChem BioAssay (EPA / NIEHS).

Test [1] deals with Estrogen receptor beta (Homo sapiens) (UniProt Q92731). In words: OT_ER_ERbERb_1440: Odyssey Thera (OT) 24-hour HEK293T Protein-Complementation Assay for Estrogen Receptor-beta/-beta Homodimer (AID 2283380).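 Note: scored as signal increase over DMSO baseline for both agonists and antagonists.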 Summed up: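 HEK293T cells stably expressing ER beta LBD (aa 310-547) homodimer fragment-complementation reporter, dosed 24 h. Cells formaldehyde-fixed, Draq5-stained; gain in nuclear (agonist) or nuclear plus cytoplasmic (antagonist) fluorescence versus DMSO read by laser scanning cytometry.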

Test [2] deals with Estrogen receptor (Homo sapiens) (UniProt P03372). In words: OT_ERa_GFPERaERE_0480: Odyssey Thera (OT) 8-hour HeLa Transcription Induction Assay for Estrogen Receptor (AID 2283381; active = hit-call score of the fitted dose curve at least 0.9, where 1 is the maximum; inactive = score below 0.9). The gist of the method:
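Fluorescence microscopy with high-content image analysis measures ERE-driven GFP induction in HeLa cells at 8 h post-dose. Increases fitted against DMSO baseline.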

Test [3] shares this target. In words: OT_ERa_GFPERaERE_0120: Odyssey Thera (OT) 2-hour HeLa Transcription Induction Assay for Estrogen Receptor (AID 2283382). Summed up:
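Fluorescence-microscopy images of the GFP-ERα/ERE reporter, scored by high-content image algorithms, give the readout. HeLa exposure lasted 2 h, and only signal increase over DMSO was fitted.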

Test [4] concerns the target Retinoic acid receptor RXR-alpha (Homo sapiens) (UniProt P19793). In words: OT_NURR1_NURR1RXRa_0480: Odyssey Thera (OT) 8-hour HEK293T Protein Complementation Assay for Nurr1/retinoid X receptor (RXR) (AID 2283385). The gist of the method:
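Interaction of Nurr1 with RXRα read as reconstituted reporter fluorescence in a HEK293T fragment-complementation system, 8 h post-treatment; increase over DMSO baseline analysed.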

For test [5] the target is unchanged. In words: OT_NURR1_NURR1RXRa_1440: Odyssey Thera (OT) 24-hour HEK293T Protein Complementation Assay for Nurr1/retinoid X receptor (RXR) (AID 2283386). Summed up: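 Gain in fluorescence, fitted relative to DMSO, reflects Nurr1–RXRα association in HEK293T cells after 24 h dosing. Bait and prey are each linked to a reporter-protein fragment that reassembles on interaction.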

In test [6] the target is Peroxisome proliferator-activated receptor gamma (Homo sapiens) (UniProt P37231). In words: OT_PPARg_PPARgSRC1_0480: Odyssey Thera (OT) 8-hour Protein-Complementation Assay for Peroxisome Proliferator-activated Receptor Gamma / SRC-1 Co-activator (AID 2283387).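 Note: nuclear to cytoplasmic split Venus YFP fluorescence ratio reporting PPARg SRC-1 interaction.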 Summed up:
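HEK293T transiently transfected with PPARg and SRC-1 fused to Venus YFP fragments, compounds 8 h at 37C. Fixed, Draq5-stained cells imaged; nuclear/cytoplasmic 488 nm fluorescence ratio over at least 350 cells per image; gain fitted versus DMSO.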

The target is the same in test [7]. In words: OT_PPARg_PPARgSRC1_1440: Odyssey Thera (OT) 24-hour Protein-Complementation Assay for Peroxisome Proliferator-activated Receptor Gamma/ SRC-1 Co-activator (AID 2283388). Summed up:
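Readout: nuclear-to-cytoplasmic 488 nm fluorescence ratio, ≥350 cells per image, 8 images per well, after 24 h compound exposure of HEK293T expressing PPARg/SRC-1 split-YFP fusions. Activity fitted in positive direction against DMSO.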

Test [8] is described as follows: CEETOX_H295R_11DCORT: CeeTox H295R High-throughput Steroidogenesis Assay for 11-Deoxycortisol (11DCORT) (AID 2283432; active = hit-call score of the fitted dose curve at least 0.9, where 1 is the maximum; inactive = score below 0.9). To be noted: actives raise or lower the signal. The gist of the method:
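H295R cells prestimulated 48 h with 10 uM forskolin, then exposed 48 h to chemical in 0.1% DMSO. 11-Deoxycortisol in medium quantified by HPLC-MS/MS after MTBE extraction; bidirectional fit versus DMSO. MTT viability read in same wells.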

Test [9] is described as follows: CEETOX_H295R_OHPREG: CeeTox H295R High-throughput Steroidogenesis Assay for OH-Pregnenolone (OHPREG) (AID 2283434; active = hit-call score of the fitted dose curve at least 0.9, where 1 is the maximum; inactive = score below 0.9). As to conditions: actives raise or lower the signal. Summed up:
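H295R, 10 uM forskolin pre-stim 48 h; test chemical 48 h, 0.1% DMSO final. MTBE extraction, reverse-phase C18 HPLC-ESI+ MS/MS of medium. Gain/loss vs DMSO; viability by MTT in same wells.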

A short description of test [10]: CEETOX_H295R_OHPROG: CeeTox H295R High-throughput Steroidogenesis Assay for OH-Progesterone (OHPROG) (AID 2283435; active = hit-call score of the fitted dose curve at least 0.9, where 1 is the maximum; inactive = score below 0.9;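 for AC50: 17alpha-hydroxyprogesterone secreted into medium measured by HPLC-MS/MS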). To be noted: actives raise or lower the signal. Summed up: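 Medium steroid levels read by LC-MS/MS after 48 h chemical treatment (0.1% DMSO) of human adrenal H295R cells that had been forskolin-primed (10 uM, 48 h). Gain or loss fitted against DMSO; MTT cytotoxicity checked per well.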

Test [11] in a line: CEETOX_H295R_CORTIC: CeeTox H295R High-throughput Steroidogenesis Assay for Corticosterone (CORTIC) (AID 2283437; active = hit-call score of the fitted dose curve at least 0.9, where 1 is the maximum; inactive = score below 0.9;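 note: corticosterone secreted into medium quantified by mass spectrometry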;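 for AC50: human H295R adrenal cells prestimulated with forskolin before chemical exposure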). As to conditions: actives raise or lower the signal. The gist of the method:
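48 h forskolin (10 uM) prestim, then 48 h chemical exposure, final DMSO 0.1%. Readout: corticosterone in medium by LC-MS/MS after MTBE extraction. Gain/loss fit vs DMSO; MTT viability in same wells.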

A short description of test [12]: CEETOX_H295R_CORTISOL: CeeTox H295R High-throughput Steroidogenesis Assay for Cortisol (AID 2283438; active = hit-call score of the fitted dose curve at least 0.9, where 1 is the maximum; inactive = score below 0.9). As to conditions: actives raise or lower the signal. Summed up:
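Cortisol measured by HPLC-MS/MS after MTBE extraction of medium from H295R cells exposed 48 h to chemical (0.1% DMSO), following 48 h prestimulation with 10 uM forskolin. Viability assessed by MTT in the same wells.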

Test [13] can be described thus: CEETOX_H295R_DOC: CeeTox H295R High-throughput Steroidogenesis Assay for DOC (AID 2283439; active = hit-call score of the fitted dose curve at least 0.9, where 1 is the maximum; inactive = score below 0.9). As to conditions: actives raise or lower the signal. Summed up: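 11-Deoxycorticosterone quantified in medium by MTBE extraction and HPLC-MS/MS after 48 h chemical exposure (0.1% DMSO) of forskolin-primed (10 uM, 48 h) H295R cells. Same-well MTT viability; data fitted bidirectionally against DMSO.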

The nature of test [14]: CEETOX_H295R_ESTRADIOL: CeeTox H295R High-throughput Steroidogenesis Assay for Estradiol (AID 2283440; active = hit-call score of the fitted dose curve at least 0.9, where 1 is the maximum; inactive = score below 0.9;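 note: estradiol secreted into medium quantified by LC-MS/MS after dansyl derivatisation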). To be noted: actives raise or lower the signal. Summed up:
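H295R, 48 h forskolin (10 uM) prestim → 48 h compound, 0.1% DMSO final. Estradiol in medium: MTBE extraction, dansyl chloride derivatization, LC-MS/MS. Fit bidirectional vs DMSO baseline; MTT viability in same wells.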

Test [15] can be described thus: CEETOX_H295R_ESTRONE: CeeTox H295R High-throughput Steroidogenesis Assay for Estrone (AID 2283441; active = hit-call score of the fitted dose curve at least 0.9, where 1 is the maximum; inactive = score below 0.9;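 note: human adrenal H295R cells prestimulated with forskolin for two days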). To be noted: actives raise or lower the signal. The gist of the method:
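Estrone secreted into medium quantified by LC-MS/MS after dansyl chloride derivatization, following 48 h chemical exposure (0.1% DMSO final) of forskolin-prestimulated (10 uM, 48 h) H295R cells; gain or loss fitted against DMSO; MTT viability in same wells.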

The target of test [16] is Bile acid receptor (Homo sapiens) (UniProt Q96RI1). In words: OT_FXR_FXRSRC1_0480: Odyssey Thera (OT) 8-hour HEK293T Protein-Complementation Assay for Farnesoid X receptor/SRC-1 Co-activator (AID 2283383). Summed up: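 Binding of FXR to coactivator SRC-1 was read as fluorescence from a reconstituted split reporter in HEK293T cells, 8 h after chemical addition. Only increases in signal versus DMSO were fit.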

Test [17] has the same target. As to the kind of experiment: OT_FXR_FXRSRC1_1440: Odyssey Thera (OT) 24-hour HEK293T Protein-Complementation Assay for Farnesoid X receptor/SRC-1 Co-activator (AID 2283384). The gist of the method:
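Protein-fragment complementation: FXR and SRC-1 fused to reporter fragments that reassemble on interaction, read by fluorescence intensity. Human HEK293T cells measured 24 h post-dose; positive-direction fit versus DMSO.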

Results filed as inconclusive are left out. Activity calls are given as the source filed them. Rule for the calls, unless noted: active = hit-call score of the fitted dose curve at least 0.9, where 1 is the maximum; inconclusive = response in the unintended direction; inactive = score below 0.9.

Bile acid receptor (Homo sapiens), sequence (Q96RI1 whole entry, looked up): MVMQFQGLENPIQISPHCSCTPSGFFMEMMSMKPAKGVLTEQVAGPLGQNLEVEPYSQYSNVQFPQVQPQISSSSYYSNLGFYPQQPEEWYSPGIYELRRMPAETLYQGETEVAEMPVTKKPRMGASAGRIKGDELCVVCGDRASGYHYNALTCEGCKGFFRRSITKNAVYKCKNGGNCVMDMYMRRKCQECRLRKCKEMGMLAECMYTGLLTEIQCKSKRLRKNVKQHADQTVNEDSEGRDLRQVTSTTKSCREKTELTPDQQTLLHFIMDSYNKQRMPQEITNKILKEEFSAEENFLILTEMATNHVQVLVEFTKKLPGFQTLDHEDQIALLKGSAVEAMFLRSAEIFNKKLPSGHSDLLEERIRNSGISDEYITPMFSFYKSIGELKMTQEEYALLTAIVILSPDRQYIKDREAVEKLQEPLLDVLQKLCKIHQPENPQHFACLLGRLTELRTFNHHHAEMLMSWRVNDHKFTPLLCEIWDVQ
Retinoic acid receptor RXR-alpha (Homo sapiens), sequence (P19793 whole entry, looked up, the tested form may be a part): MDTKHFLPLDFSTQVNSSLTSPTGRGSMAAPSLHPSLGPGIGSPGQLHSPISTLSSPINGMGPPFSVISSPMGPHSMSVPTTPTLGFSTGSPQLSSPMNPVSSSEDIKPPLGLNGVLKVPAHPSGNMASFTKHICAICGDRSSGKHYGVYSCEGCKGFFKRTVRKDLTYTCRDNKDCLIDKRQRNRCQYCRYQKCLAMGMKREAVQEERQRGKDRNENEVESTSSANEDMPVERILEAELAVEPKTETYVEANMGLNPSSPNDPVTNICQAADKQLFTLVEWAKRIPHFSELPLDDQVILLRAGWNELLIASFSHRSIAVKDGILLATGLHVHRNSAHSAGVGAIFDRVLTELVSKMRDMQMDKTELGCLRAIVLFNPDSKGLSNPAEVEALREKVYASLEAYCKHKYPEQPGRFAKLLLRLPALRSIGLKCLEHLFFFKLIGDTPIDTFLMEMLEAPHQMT
Estrogen receptor beta (Homo sapiens), sequence (Q92731 whole entry, looked up, the tested form may be a part): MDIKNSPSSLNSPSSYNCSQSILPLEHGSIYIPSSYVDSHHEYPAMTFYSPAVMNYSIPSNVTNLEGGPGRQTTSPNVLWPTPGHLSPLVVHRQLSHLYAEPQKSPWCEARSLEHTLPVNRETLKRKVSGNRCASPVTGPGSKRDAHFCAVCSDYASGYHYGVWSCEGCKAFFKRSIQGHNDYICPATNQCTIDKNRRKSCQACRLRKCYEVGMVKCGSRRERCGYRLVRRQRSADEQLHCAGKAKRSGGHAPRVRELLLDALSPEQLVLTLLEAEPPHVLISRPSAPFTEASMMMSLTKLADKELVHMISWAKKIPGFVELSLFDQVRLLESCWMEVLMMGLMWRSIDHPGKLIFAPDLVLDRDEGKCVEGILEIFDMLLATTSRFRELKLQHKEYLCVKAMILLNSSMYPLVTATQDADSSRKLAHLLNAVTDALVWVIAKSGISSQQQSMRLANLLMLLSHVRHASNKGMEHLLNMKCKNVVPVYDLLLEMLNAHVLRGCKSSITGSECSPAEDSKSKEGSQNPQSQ
Estrogen receptor (Homo sapiens), sequence (P03372 whole entry, looked up): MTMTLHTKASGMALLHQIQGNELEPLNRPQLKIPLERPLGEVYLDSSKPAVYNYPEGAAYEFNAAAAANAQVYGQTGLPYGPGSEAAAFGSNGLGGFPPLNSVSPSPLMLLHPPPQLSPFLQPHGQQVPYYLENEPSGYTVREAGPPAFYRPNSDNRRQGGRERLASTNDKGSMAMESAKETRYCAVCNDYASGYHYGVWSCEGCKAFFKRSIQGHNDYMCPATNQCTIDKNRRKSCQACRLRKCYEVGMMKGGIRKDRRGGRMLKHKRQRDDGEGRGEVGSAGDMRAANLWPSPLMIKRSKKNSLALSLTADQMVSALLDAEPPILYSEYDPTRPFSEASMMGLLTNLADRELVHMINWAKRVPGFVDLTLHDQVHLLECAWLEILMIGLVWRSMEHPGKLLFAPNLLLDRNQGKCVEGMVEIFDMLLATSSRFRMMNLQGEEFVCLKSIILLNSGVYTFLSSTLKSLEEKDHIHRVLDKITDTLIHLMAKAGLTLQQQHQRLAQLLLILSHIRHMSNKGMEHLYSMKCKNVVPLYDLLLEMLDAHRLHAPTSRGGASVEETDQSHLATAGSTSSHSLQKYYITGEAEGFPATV
Peroxisome proliferator-activated receptor gamma (Homo sapiens), sequence (P37231 whole entry, looked up, the tested form may be a part): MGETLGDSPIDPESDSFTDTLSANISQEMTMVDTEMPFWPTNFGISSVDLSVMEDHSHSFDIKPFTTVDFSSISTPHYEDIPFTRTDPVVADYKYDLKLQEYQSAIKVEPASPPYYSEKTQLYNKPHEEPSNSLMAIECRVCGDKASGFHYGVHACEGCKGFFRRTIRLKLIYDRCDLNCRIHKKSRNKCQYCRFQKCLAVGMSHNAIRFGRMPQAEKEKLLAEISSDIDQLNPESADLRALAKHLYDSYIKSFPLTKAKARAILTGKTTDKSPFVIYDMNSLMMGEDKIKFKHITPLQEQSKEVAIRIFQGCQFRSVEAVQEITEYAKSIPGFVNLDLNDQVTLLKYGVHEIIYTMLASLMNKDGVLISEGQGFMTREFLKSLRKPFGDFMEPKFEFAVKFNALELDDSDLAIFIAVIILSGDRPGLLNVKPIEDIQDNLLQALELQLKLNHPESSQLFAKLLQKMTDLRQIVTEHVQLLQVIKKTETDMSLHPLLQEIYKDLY

Turning to `CC[C@H]1CC[C@H](NCc2cc3c(cc2OC)[C@H]2C[C@H]2C(=O)N3C)[C@H](c2ccccc2)N1`, the result in [1], in test [2], in test [3], in test [4], in test [5] and in [6] was inactive. For the same compound, the result in test [7], in [8], in test [9], in test [10], in test [11] and in test [12] was inactive. Also, the result in test [13] was inactive. Besides, the AC50 in test [14] is 6.19 µM (active); in [15], 7.37 µM (active).

Consider `COc1ccc(/C=C/S(=O)(=O)NC(=O)c2ccc(C)cc2Cl)cc1`, for which the result in test [1], in [16], in [6], in test [8], in test [9] and in test [11] was inactive. The result in [12] and in [13] was inactive. In addition, the concentration at half-maximal activity (AC50) in [17] is 7.84 µM (active); in test [4], 24 µM (active); in test [5], 29 µM (active); in test [7], 60.6 µM (active); in [10], 17.7 µM (active).

Turning to `CCCC(=O)OCC`, the compound was classed as inactive in test [1], in test [2], in [3], in [5], in test [6] and in test [7].

Take `COc1ccc2sc(C(=O)Nc3nnn[nH]3)c(OC(C)C)c2c1`: the compound was classed as inactive in test [1], in test [2], in test [3], in test [6] and in test [7].

As to `CC(C)(O)c1coc(S(=O)(=O)NC(=O)Nc2c3c(cc4c2CCC4)CCC3)c1`, the compound was called inactive in test [1], in [16], in test [4], in [5], in test [6] and in test [7]. Moreover, the outcome in [8], in [9], in [11] and in test [12] was inactive. Moreover, the figures for the concentration at half-maximal activity (AC50) in test [10] and in test [13] were 10.4 µM (active) and 25.2 µM (active), respectively.

As for `CC(C)=CCCC(C)=CC=O`, the compound was called inactive in test [1], in [2], in [3], in test [4], in test [5] and in test [6]. Further, the outcome in test [7], in test [8], in test [9] and in test [10] was inactive. Further, the figures for the AC50 in [11] and in test [12] were 78.6 µM (active) and 75 µM (active), respectively.

On to `CC(O)CN(CCN(CC(C)O)CC(C)O)CC(C)O` (stereo not drawn), for which the result in test [1], in test [17], in test [4], in test [5], in test [6] and in [7] was inactive.

Turning to `CCOC(=O)CC(CC(=O)OCC)(OC(C)=O)C(=O)OCC`, the compound was classed as inactive in test [1], in [16], in test [17], in test [4], in [5] and in [6]. For the same compound, the result in test [7] was inactive.

With `O=C(NS(=O)(=O)/C=C/c1ccccc1)c1ccc(F)cc1Cl`, the result in test [1], in test [2], in test [3] and in [6] was inactive. For the same compound, the AC50 in test [4] is 27.4 µM (active); in [5] it was 15.2 µM (active); in test [7], 50 µM (active).
